From PubChem
SW480 rereplic: DNA re-replication induction in SW480 cells | SW480 DNA re-replication, Hoechst DNA content imaging, 48 h | Potency, µM (titrated, usually from 46.1 µM), inactives show at the highest dose re-replication activation, most hits filed as activators | 340,000 tested, 1.8% active | AID 624297; note: % of control where 0% means no effect; nearly all actives have a fitted effect of over 55% in size
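Cells (250 per well) received 23 nL compound or DMSO by pin tool and were kept 48 hr at 37 C, 5% CO2. Nuclei were then stained with Hoechst for 40 min and scanned for DNA content.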
ELG1 DNA repair: blocks ELG1-dependent DNA repair in HEK293T cells. HEK293T ELG1-luciferase reporter, luminescence, 16 h; DNA damage induced by 5-fluorouridine. Potency, µM (titrated, usually from 46.1 µM), for inactives: top-dose activity change, negative = inhibition, usual class: inhibitors. 330,000 tested, 2.3% active. AID 504467; note: % is set by controls: 0 for no effect and ±100 for the full control effect; nearly all actives have a fitted effect of over 55% in size
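HEK293T cells expressing luciferase-tagged ELG1 (2,000/well) received 5-Fluorouridine plus compound or DMSO for 16 hr at 37 °C. Luciferase was read by ONE-Glo luminescence after 30 min at room temperature.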
MCF10A rerep: induces DNA re-replication in MCF 10a normal breast cells. MCF 10A DNA re-replication, Hoechst nuclear intensity, 48 h. Potency, µM (doses to about 46.1 µM), inactives show at the top dose activity, positive = re-replication, hits mostly activators. 350,000 tested, 2.9% active. AID 624296; note: % of control where 0% means no effect; nearly all actives have a fitted effect of over 50% in size
KB-3-1 cytotox: kills parental KB-3-1 adenocarcinoma cells; KB-3-1 viability, CellTiter-Glo ATP luminescence, 72 h; Potency, µM (top dose mostly 46.1 µM), hits mostly cytotoxic; 400,000 tested, 1.4% active; note: % is set by controls: 0 for no effect and ±100 for the full control effect; nearly all actives have a fitted effect of over 60% in size
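72 h, 37 °C compound treatment of KB-3-1 parental cells; CellTiter-Glo added, 10 min, luminescence read. Data corrected against DMSO-only plates and normalized before curve fitting.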
KB-V1 cytotox: KB-V1 MDR subline cytotoxicity. KB-V1 MDR cells viability, CellTiter-Glo, 72 h. Potency, µM (highest dose often 46.1 µM), actives largely listed as cytotoxic. 400,000 tested, 3.4% active; note: % is set by controls: 0 for no effect and ±100 for the full control effect; nearly all actives have a fitted effect of over 60% in size
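Luminescent ATP read-out (CellTiter-Glo, 10 min) measures survival of drug-selected KB-V1 MDR cells after 72 h, 37 degrees C compound exposure. Medium: phenol-red-free DMEM, 10% FBS. Values from fitted concentration-response curves.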
The depositor's hits bear a star; ! = not active in a repeat; [ ] = remark or other dose. Hits are enriched below; roughly 8.1% of the tested compounds scored in any of these assays. Calls come from the whole dose curve; as a rule, active = well fitted curve in the direction sought with a large enough effect; inconclusive = small, poorly fitted or top-dose-only effect, or another doubt; inactive = no such curve, though single readings can be large; an effect the other way counts as inactive or inconclusive. Potency is the fitted concentration of half-maximal effect.

`CCOC(=O)c1[nH]c2ccccc2c1NC(=O)c1ccc(S(=O)(=O)N2CCCCC2)cc1` gave SW480 rereplic 6%, ELG1 DNA repair -12%, MCF10A rerep 23µM*, KB-3-1 cytotox inactive and KB-V1 cytotox inactive.
`CCOc1cc(C(=O)NCc2ccc3c(c2)CCN3C(=O)c2ccc(F)cc2)cc(OCC)c1OCC` gave KB-3-1 cytotox inactive and KB-V1 cytotox inactive.
For CCCCCCCCCC[n+]1cc(Br)cc(Br)c1 the results were KB-3-1 cytotox inconclusive and KB-V1 cytotox inactive.
Screening COc1cc(OC)cc(C(=O)Nc2nnc(NC(=S)Nc3ccccc3)s2)c1 returned SW480 rereplic 9%, ELG1 DNA repair -9%, MCF10A rerep 10µM*, KB-3-1 cytotox inactive and KB-V1 cytotox inactive.
`COc1ccc(C(=O)Nc2ccc(Cl)cn2)cc1Cl` gave SW480 rereplic inconclusive, ELG1 DNA repair inconclusive, MCF10A rerep 18µM*, KB-3-1 cytotox inactive and KB-V1 cytotox inactive.
CC1CC(C)CN(C(=S)Nc2ccc(SC(F)F)cc2)C1 (stereo not drawn) was read as SW480 rereplic -1%, ELG1 DNA repair -9%, MCF10A rerep inconclusive, KB-3-1 cytotox inactive and KB-V1 cytotox inconclusive.
`COc1ccc(-c2noc(CCC(=O)N3CCN(c4ccc(F)cc4)CC3)n2)cc1` gave SW480 rereplic 3%, ELG1 DNA repair 20%, MCF10A rerep inconclusive, KB-3-1 cytotox inactive and KB-V1 cytotox inactive.
C(=C\c1nc2ccccc2nc1/C=C/c1ccc2c(c1)OCO2)/c1ccc2c(c1)OCO2 was read as KB-3-1 cytotox inconclusive and KB-V1 cytotox inactive.
`Cc1cccc(C2NC(=O)c3c(sc(C)c3C)N2)c1O` (stereo not drawn) gave SW480 rereplic 2%, ELG1 DNA repair 8%, MCF10A rerep 5%, KB-3-1 cytotox inactive and KB-V1 cytotox inactive.
`C=CCOCC(O)Cn1c(N2CCCC2)nc2c1c(=O)n(C)c(=O)n2C` (stereo not drawn) gave SW480 rereplic -36%, ELG1 DNA repair 2%, MCF10A rerep 1.3µM*, KB-3-1 cytotox inactive and KB-V1 cytotox inactive.
`Cn1c(=O)c2c(nc(Cl)n2Cc2ccc(Cl)c(Cl)c2)n(C)c1=O` gave SW480 rereplic -7%, ELG1 DNA repair -17%, MCF10A rerep 0%, KB-3-1 cytotox inconclusive and KB-V1 cytotox 16µM*.
O=C(c1ccccc1F)n1c2c(c3ccccc31)CCCC2 was read as SW480 rereplic inconclusive, ELG1 DNA repair inconclusive, MCF10A rerep 15µM*, KB-3-1 cytotox inconclusive and KB-V1 cytotox inconclusive.
`CCNC(=O)C(=O)NCCC1CCCCN1S(=O)(=O)c1cccs1` (stereo not drawn) gave SW480 rereplic -2%, ELG1 DNA repair 1%, MCF10A rerep 11%, KB-3-1 cytotox inactive and KB-V1 cytotox inactive.
Screening C#CCOCC1CN(C)C(=O)O1 (stereo not drawn) returned KB-3-1 cytotox inactive and KB-V1 cytotox inactive.
For CN(C)c1ccc(/C=C/c2sc3ccccc3[n+]2CCCCI)cc1 the results were KB-3-1 cytotox inconclusive and KB-V1 cytotox 23µM*.
`CC1=NN(c2nc(-c3ccc(C)cc3)cs2)C(=O)C1N=Nc1cccc(O)c1` (stereo not drawn) gave SW480 rereplic 5%, ELG1 DNA repair -15%, MCF10A rerep -7%, KB-3-1 cytotox inactive and KB-V1 cytotox inactive.
Screening c1ccc(CN2CCN(c3ncnc4c3[nH]c3ccccc34)CC2)cc1 returned SW480 rereplic 1%, ELG1 DNA repair 15µM*, MCF10A rerep 21µM*, KB-3-1 cytotox 18µM* and KB-V1 cytotox 2.6µM*.
CCCCNC(=S)N(C)/N=C/c1ccc(OCC(=O)Nc2c(C)cc(C)cc2C)c(OC)c1 was read as SW480 rereplic 16µM*, ELG1 DNA repair inconclusive, MCF10A rerep 18µM*, KB-3-1 cytotox inactive and KB-V1 cytotox inactive.
For Oc1ccc(Nc2nc(NCC3CCCO3)c3ccccc3n2)cc1 (stereo not drawn) the results were SW480 rereplic 14%, ELG1 DNA repair -9%, MCF10A rerep inconclusive, KB-3-1 cytotox inactive and KB-V1 cytotox inactive.
`CCOC(=O)C1CCN(S(=O)(=O)c2ccc(C)c(C)c2)CC1` gave SW480 rereplic inconclusive, ELG1 DNA repair 13%, MCF10A rerep 5%, KB-3-1 cytotox inactive and KB-V1 cytotox inactive.
`CCOC(=O)c1c(C)[nH]c(C(=O)COC(=O)C23CC4CC(CC(Cl)(C4)C2)C3)c1C` gave SW480 rereplic 3%, ELG1 DNA repair 12µM*, MCF10A rerep inconclusive, KB-3-1 cytotox inactive and KB-V1 cytotox inactive.
Cc1ccc(CN2Cc3cccc4c3[C@@H](CC2=O)[C@H](O)[C@H](O)C4)cc1 was read as SW480 rereplic -11%[9.22 µM], ELG1 DNA repair 10%, MCF10A rerep 2%, KB-3-1 cytotox inactive and KB-V1 cytotox inconclusive.
Cc1cc(C2=NNC(=NC3CC3)SC2)c(C)n1-c1ccccc1F was read as SW480 rereplic inconclusive, ELG1 DNA repair inconclusive, MCF10A rerep 18µM*, KB-3-1 cytotox inconclusive and KB-V1 cytotox inactive.
Cn1cc(CCNC(=O)CC2C(=O)NCCN2Cc2cccc(Oc3ccccc3)c2)cn1 (stereo not drawn) was read as SW480 rereplic 26µM*, ELG1 DNA repair 0%, MCF10A rerep inconclusive, KB-3-1 cytotox inconclusive and KB-V1 cytotox inactive.
COc1ccc2c(c1)C(=O)[C@@H](O)[C@H](c1ccc(OC)c(Br)c1)O2 was read as SW480 rereplic 12µM*, ELG1 DNA repair inconclusive, MCF10A rerep inconclusive, KB-3-1 cytotox inconclusive and KB-V1 cytotox inactive.
For Cc1ccccc1Nc1nc(-c2cccnc2)nc2ccccc12 the results were SW480 rereplic -6%, ELG1 DNA repair inconclusive, MCF10A rerep 4%, KB-3-1 cytotox inactive and KB-V1 cytotox inactive.
`CC(=O)Nc1cccc(OC2=NS(=O)(=O)c3ccccc32)c1` gave KB-3-1 cytotox inactive and KB-V1 cytotox inactive.
Screening Cc1ccc(Oc2nc3c(c(=O)n(Cc4ccccc4F)c(=O)n3C)n2C)cc1 returned SW480 rereplic -7%, ELG1 DNA repair 18µM*, MCF10A rerep 2%, KB-3-1 cytotox inactive and KB-V1 cytotox 12µM*.
For Nc1c2ccccc2nc2ccccc12 the results were SW480 rereplic 23µM*, ELG1 DNA repair inconclusive, MCF10A rerep 18µM*!, KB-3-1 cytotox 5.2µM* and KB-V1 cytotox 2.1µM*!.
